This passage reports growth results from PubChem BioAssay (NCI).

Each structure is given as a SMILES string. Compounds without any hit were thinned out: in the full panel of roughly 83,000, 20% have a hit.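 How to read the values: 0–100, growth inhibition (40 = 60% inhibited); 0, no net growth; -100 to 0, cell death (-40 = 40% of starting cells died; -100 = all dead).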 The source made the active and inactive calls. The calls were made as follows: active = growth percent below 10; inactive = the rest.

The assay has as its system HL-60(TB) leukemia. Nature of the assay: NCI-60 one-dose screen, 48 h (100 = growth as untreated, 0 = no growth, -100 = all killed). Particulars: 10 µM unless noted.
As for `O=C(Nc1ccccc1)Oc1cccc2cccnc12`, the growth was 57.3% (inactive). `Cc1cc(N/N=C/c2nc(-c3ccc(Br)cc3)oc2C)c2cc(Br)ccc2n1`: the growth is 18.9% (inactive). Take `COc1cc(/C=C2\CN(C)C/C(=C\c3cc(CN4CCCCC4)c(O)c(OC)c3)C2=O)cc(CN2CCCCC2)c1O`: the growth was 11% (inactive). For the compound `COc1nc2ccc(C)cc2cc1/C=[N+](\[O-])c1ccccc1`, the growth is 80.3% (inactive). As for `N#C/C(=C\c1ccc(Br)cc1)n1nnc2c(F)cccc21`, the growth is 0.171% (active).

Regarding `Cc1ccc(F)cc1NC(=O)c1cc(Cl)ccc1Nc1ccccc1`, the growth is 51.6% (inactive). With `Cc1cc2nc(NC(=O)CN3CCN(CCN4C(=O)c5cccc6cccc(c56)C4=O)CC3)sc2cc1C` the figure was 52.3% (inactive).

In the case of `CCOC(=O)C(C(C)=O)c1nc2sc3cc(Cl)c(Cl)cc3n2c(=O)c1C#N` (stereo not given), the growth was 100% (inactive). Take `C=C1C(=O)O[C@H]2[C@H]1CC/C(CNC(=O)Cc1c[nH]c3ccccc13)=C\CC[C@@]1(C)O[C@@H]21`: the growth was -52.4% (active). In the case of `NCCCc1nnc(CCC(=O)c2nc3ccccc3[nH]2)o1`, the growth was 92.3% (inactive). Turning to `COc1ccc(-c2[nH]c3ccccc3c2-c2ccc(OC)cc2)cc1`, the growth was 24.6% (inactive). On to `Nc1ncnc2c1N=C(c1ccc(Cl)cc1)CC(c1ccc3c(c1)OCO3)N2` (stereo not given), for which the growth is 90.7% (inactive). For the compound `Cc1ccc(NS(=O)(=O)c2ccc(-c3cnc(C4CC4)o3)cc2)cc1C`, the growth is -1.17% (active).

Regarding `Cn1cc(-c2noc(C(=O)c3cn(C)c4ncccc34)n2)c2ccccc21`, the growth is 98.6% (inactive). `Nc1nc2ncc(CCNc3ccc(C(=O)O)cc3)nc2c(=O)[nH]1`: the growth is 58.2% (inactive).
